Source: PubChem BioAssay (EPA / NIEHS)
The source made the active and inactive calls. The calls were made as follows: active = hit-call score of the fitted dose curve at least 0.9, where 1 is the maximum; inactive = score below 0.9.

Columns and labels:
[1] = APR_HepG2_CellLoss_72hr: Apredica 72-hour HepG2 Assay for Cell Loss (AID 2282915); settings: high-content imaging
In short: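 HepG2 cells were exposed for 72 hr to compounds at 0.39–200 uM (ten concentrations, duplicate) in 0.5% v/v final DMSO. Nuclei were stained with Hoechst 33342 after 3.7% formaldehyde fixation, imaged at 20x, and counted; fits bidirectional versus DMSO.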

[2] = APR_HepG2_P-H2AX_72hr: Apredica 72-hour HepG2 Assay for H2AX Phosphorylation (AID 2282916); settings: imaging, actives raise or lower the signal;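 also: phospho-histone H2A.x immunostain intensity per cell marking DNA damage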
In short: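 HepG2 cells treated 72 h at 0.39–200 uM, 0.5% DMSO final, duplicates. Formaldehyde-fixed, Triton-permeabilised, immunostained for phospho-H2A.x with Hoechst; fluorescence imaged at 20x, bidirectional fit versus DMSO.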

[3] = APR_HepG2_MitoMembPot_72hr: Apredica 72-hour HepG2 Assay for Mitochondrial Membrane Potential (AID 2282917); settings: imaging, actives raise or lower the signal
In short: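 HepG2 cells exposed 72 h to compounds at 0.39–200 uM (0.5% v/v DMSO, duplicates); MitoTracker Red CMXRos 250 nM loaded 30 min before 3.7% formaldehyde fixation, imaged by HCS fluorescence. Bidirectional fit versus DMSO.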

[4] = APR_HepG2_MitoticArrest_72hr: Apredica 72-hour HepG2 Assay for Mitotic Arrest (AID 2282918); settings: high-content imaging, actives raise or lower the signal
In short: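 HepG2, 72 hr exposure, 0.39–200 uM in duplicate, 0.5% v/v DMSO final. Formaldehyde-fixed, Triton-permeabilized, anti-phospho-histone H3/FITC plus Hoechst. ArrayScan imaging at 20x; curves fit bidirectionally against DMSO baseline.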

[5] = APR_HepG2_P-H2AX_24hr: Apredica 24-hour HepG2 Assay for H2AX Phosphorylation (AID 2282920); settings: high-content imaging, actives raise or lower the signal
In short: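 HCS fluorescence imaging of phospho-H2A.x immunostain (with Hoechst 33342 nuclear counterstain) in HepG2 after 24 hr compound exposure; 10 concentrations, 0.39–200 uM, duplicate wells, 0.5% v/v DMSO. Gain or loss of signal fitted relative to DMSO baseline.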

[6] = APR_HepG2_StressKinase_72hr: Apredica 72-hour HepG2 Assay for Stress Kinase (AID 2282921); settings: HepG2 stress kinase (phospho-c-Jun) imaging, actives raise or lower the signal
In short: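 HepG2 cells treated 72 hr with 0.39–200 uM compound, 0.5% v/v DMSO, duplicate wells. After formaldehyde fixation and Triton permeabilization, stained with anti-phospho-c-Jun (1:500) and Cy3 secondary, imaged at 20x. Fitted in both directions against DMSO.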

[7] = APR_HepG2_StressKinase_24hr: Apredica 24-hour HepG2 Assay for Stress Kinase (AID 2282922); settings: HepG2 stress kinase (phospho-c-Jun) imaging, actives raise or lower the signal
In short: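 HepG2 cells exposed 24 hr to compound at 0.39–200 uM (10 concentrations, duplicate), 0.5% v/v DMSO final. Fixed in 3.7% formaldehyde, permeabilized with Triton X-100, immunolabeled for phospho-c-Jun with Hoechst 33342; HCS fluorescence imaging, bidirectional fit versus DMSO.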

[8] = APR_HepG2_p53Act_72hr: Apredica 72-hour HepG2 Assay for p53 Activation (AID 2282923); settings: high-content imaging, actives raise or lower the signal;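 also: average cellular p53 protein immunofluorescence intensity in HepG2 cells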
In short: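 HepG2 cells exposed 72 h to 0.39–200 uM in 0.5% DMSO, duplicates. Fixed, permeabilized cells immunostained for p53 (Cy5) with Hoechst; imaged at 20x, fluorescence analyzed bidirectionally against DMSO.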

[9] = APR_HepG2_MitoMass_72hr: Apredica 72-hour HepG2 Assay for Mitochondrial Mass (AID 2282924); settings: high-content imaging, actives raise or lower the signal;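 also: MitoTracker Red CMXRos stain intensity per cell imaged as mitochondrial mass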
In short: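 HepG2 cells were exposed for 72 hr to compounds at 0.39–200 uM (ten concentrations, duplicate, 0.5% v/v DMSO final). Live cells were stained with 250 nM MitoTracker Red CMXRos for 30 min, then fixed in 3.7% formaldehyde and imaged by HCS fluorescence.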

Measured: AC50

CCCCCCCCCCCC(=O)OC
inactive: all assays above

COc1ccc2c(c1)c(CC(=O)O)c(C)n2C(=O)c1ccc(Cl)cc1
not listed: [7]
inactive: all other assays above

Cc1cccc(Nc2cc(Cl)nc(SCC(=O)O)n2)c1C
inactive: all assays above

Cc1cccc(C)c1O
inactive: all assays above

CC(C)c1ccc(C(=O)N=C(N)N)cc1S(C)(=O)=O
inactive: all assays above

CCCCOC(=O)CCCCCCCCC(=O)OCCCC
inactive: all assays above

COc1cc(-c2nc(NC(=O)c3cc4cc(C)cc(C)c4n3CC(=O)O)sc2CCC2CCCCC2)c(OC)cc1Cl
active: [1] 26.4 µM | [4] 41.1 µM | [5] 38.9 µM | [9] 78.6 µM
inactive: [2] | [3] | [6] | [8]

O=c1[nH]cc(F)c(=O)[nH]1
active: [1] 2.45 µM
not listed: [7]
inactive: all other assays above

COC(=O)c1ccc(O)cc1
inactive: all assays above

CN[C@H]1CC[C@@H](c2ccc(Cl)c(Cl)c2)c2ccc(S(N)(=O)=O)cc21
inactive: [3] | [7] | [8] | [9]
active: [1] 6.85 µM | [2] 100 µM | [4] 3.89 µM | [5] 100 µM | [6] 123 µM

Cc1ccc(Cl)cc1
not listed: [7]
inactive: all other assays above

CCCCN(CCCC)CCCC
not listed: [7]
inactive: all other assays above

CNC(=O)[C@H]1O[C@@H](n2cnc3c(NCc4cc(Cl)ccc4OCc4cc(C)no4)ncnc32)[C@H](O)[C@@H]1N
not listed: [7]
inactive: all other assays above

CCCCCCCCCCCCCCCC
not listed: [7]
inactive: all other assays above

C[Si]1(C)O[Si](C)(C)O[Si](C)(C)O[Si](C)(C)O1
not listed: [7]
inactive: all other assays above

CC(=O)OCCOCCOCCOC(C)=O
not listed: [7]
inactive: all other assays above

Cc1cc(NC(=O)C(=O)O)cc(C)c1Oc1ccc(O)c2c1CCC2
inactive: all assays above

Cc1nc(C)nc(N2C[C@@H](C)N(c3ccnc([C@@H](C)O)n3)[C@@H](C)C2)n1
inactive: all assays above

CN1CCN(Cc2cc(-c3ccc4[nH]c(=O)oc4c3)co2)[C@@H](c2ccc(F)cc2)C1
active: [1] 51.9 µM | [2] 41.5 µM | [3] 66.8 µM | [4] 27 µM | [5] 62 µM | [6] 41.2 µM | [8] 54.8 µM | [9] 64.6 µM
inactive: [7]

Nc1ccccc1N
active: [1] 9.57 µM | [2] 38.8 µM | [4] 14.2 µM | [5] 45.8 µM | [6] 59.9 µM | [8] 18.9 µM | [9] 16.2 µM
inactive: [3]

Nc1ccc(S(=O)(=O)c2ccc(N)cc2)cc1
not listed: [7]
inactive: all other assays above

CCOC(=O)C(C)(C)Oc1ccc(Cl)cc1
not listed: [7]
inactive: all other assays above

CCCCCCCCCCO
not listed: [7]
inactive: all other assays above

Cc1ccc(C(C)C)c(O)c1
inactive: all assays above
